Broadly, the inhibition is the drop in the measured response relative to a control, in per cent.

The whole screen tested about 340,000 compounds, of which about 1,000 (0.29%) were called active. The list is a sample of the results. Entries with a potency or affinity are not part of this list. Values without a mark were called inactive. Cut-off read from the data, not from the text of the source: inconclusive = inhibition above about 27% without an active follow-up result; inactive = below that.

The test in a line: H1N1 influenza NS1A inhibitors, functional cell based assay (AID 504329). As to conditions: percent inhibition, at 12.5 µM, active compounds read high.
Turning to `CCOc1ccc(OCCCC(=O)O)cc1`, the inhibition was -12.4%.
Next, `CN1CCN(c2ccc(NC(=O)c3ccc(-c4ccc(Cl)cc4)o3)cc2)CC1`: 6.66%; `COC(=O)c1ccc(N2CCN(C)CC2)c(NC(=O)c2ccc(-c3ccc(Cl)cc3)o2)c1`: -4.26%.
For `N#C/C(=C\c1ccc(OCc2ccccc2)cc1)C(N)=O`, the inhibition is 4.02%.
Next, `CCn1c(=O)n(CC)c2cc(N3CCCC3)c(NC(=O)c3cc(Cl)ccc3OC)cc21`: 12.7%.
Next, `CN1CCN(/N=C/c2cccc(Cl)c2Cl)CC1`: 3.86%.
In the case of `CN1CCN(/N=C/c2ccc(-c3ccccc3)cc2)CC1` it was 10.8%; in that of `Cc1ccc(C)c(OCCSc2nnc(C)c(=O)[nH]2)c1`, -14.8%.
Take `Cc1ccc(S(=O)(=O)N2CCCC(C(=O)N3CCC4(CC3)OCCO4)C2)cc1` (stereo not given): the inhibition is 2.04%.
Turning to `COc1ccc(S(=O)(=O)N(CCC(=O)O)Cc2ccccc2)cc1`, the inhibition is -3.39%.
In the case of `O=C(N/N=C/c1cc(Br)c(Br)o1)c1cccnc1` it was 4.32%; in that of `O=C(N/N=C/c1cc2c(cc1Br)OCO2)c1cccnc1`, 3.42%.
Consider `O=C(N/N=C/c1cc(Br)c(O)c(Br)c1)c1cccnc1`, for which the inhibition is -2.33%.
In the case of `COc1cc(/C=N/NC(=O)c2cccnc2)cc(Br)c1O` it was 3.86%; in that of `Cc1ccc(N(CC(=O)NCc2ccccn2)S(=O)(=O)c2ccccc2)cc1Cl`, -3.75%.
In the case of `Cc1ccc(NC(=O)CCN2C(=O)CSC2=O)cc1` it was -13.2%; in that of `CCCCN1C(=O)/C(=C2/Sc3ccc(OC)cc3N2CC)SC1=S`, -6.84%; in that of `COc1ccc2c(c1)-c1c(sn(-c3ccccc3)c1=S)C(C)(C)N2`, 0.13%.
In the case of `COc1cc2c3c(c1)-c1c(sn(-c4cc(OC)ccc4OC)c1=S)C(C)(C)N3C(=O)C2=O` it was 7.42%; in that of `COc1ccc(N2CCN(C(=O)c3ccc(Cl)c(S(=O)(=O)N4CCOCC4)c3)CC2)cc1`, -0.24%.
Consider `CN(C)c1c(-c2ccccc2)cc(-c2ccccc2)[nH]c1=O`, for which the inhibition is -13.7%.
Next, `O=C1/C(=C/c2ccc([N+](=O)[O-])cc2)C=C(c2ccccc2)N1c1ccccc1`: 16.3%; `O=C(O)c1cccc(N2C(=O)/C(=C/c3ccc([N+](=O)[O-])cc3)C=C2c2ccccc2)c1`: 15.9%.
Next, `CSCCC(NC(=O)c1ccccc1)C(=O)N1CCN(C(=O)c2ccccc2)CC1` (stereo not given): -5.85%; `C[C@H](CO)N1C[C@H](C)[C@@H](CN(C)S(=O)(=O)c2ccc(F)cc2)Oc2c(NS(=O)(=O)c3ccccc3)cccc2C1=O`: -4.12%; `Cc1oc(-c2cccc(Cl)c2)nc1CN1CCC(C(=O)NCc2cccnc2)CC1`: 9.09%.
Next, `COc1ccccc1NC(=O)CN1CCN(CC(=O)Nc2ccc(F)cc2)CC1`: 1.85%; `CCOc1ccc(NC(=O)CN2CCN(CC(=O)Nc3ccccc3OC)CC2)cc1`: -5.69%.
Turning to `CCOC(=O)c1c(NC(=O)CN2CCN(C(=O)c3ccco3)CC2)sc(C)c1C`, the inhibition was -5.18%.
Next, `CCN1/C(=C\C=C(C(C)=O)C(C)=O)Sc2ccccc21`: 3.69%; `CC/C(=C/c1sc2ccccc2[n+]1CC)SC`: -0.17%.
In the case of `CC[n+]1c(/C=C(\C)OC)sc2ccccc21`, the inhibition was -2.73%.
In the case of `CC[n+]1c(/C=C/Nc2ccccc2)sc2ccccc21` it was 11.6%; in that of `CC[n+]1c(/C=C(/C)SC)sc2ccccc21`, -2.81%; in that of `CC[n+]1c(/C=C(\C)SC)sc2ccccc21`, 3.81%.
Next, `Cc1nn(C(C)C(=O)NNC(=S)Nc2ccc(F)cc2)c(C)c1[N+](=O)[O-]` (stereo not given): 6.47%; `Cc1c(O)ccc(C(=O)CN2CCN(c3ccccc3F)CC2)c1O`: -1.8%.
In the case of `CC(C)(C)c1ccc(C(=O)NCCCNC(=O)c2cccnc2)cc1` it was -2.72%; in that of `CCN(CC)C(=O)c1sc2nc(-c3ccccn3)[nH]c(=O)c2c1C`, -6.6%.
For the compound `Cc1sc2nc(-c3ccccn3)[nH]c(=O)c2c1-c1ccccc1`, the inhibition was -4.3%.
Next, `Cc1cc(C)c(S(=O)(=O)N2CCCC(C(=O)N3CCOCC3)C2)c(C)c1` (stereo not given): -9.55%; `Fc1ccccc1NC(=S)N1CCOCC1`: 16.1%; `COC(=O)c1sc(S(=O)(=O)Nc2ccc(C)cc2)c(C(=O)OC)c1C`: 12.7%.
`CCN(/C(N)=N/c1nc(C)cc(C)n1)c1ccccc1`: the inhibition was -6.77%.
Next, `CC12CCC(C(=O)N(CSC(=S)N/N=C\c3ccccc3Cl)C1=O)C2(C)C` (stereo not given): -1.31%.
In the case of `CC12CCC(C(=O)N(CSC(=S)N/N=C\c3ccccc3)C1=O)C2(C)C` (stereo not given) it was 6.84%.
`CCC(C(=O)NC1CCCC1)n1c(SCc2cccc(C)c2)nc2ccncc21` (stereo not given): the inhibition was -51.9%.
Next, `O=[N+]([O-])c1c(NCCCO)cc(N2CCCCCC2)c2nonc12`: 21.6%.
`COc1ccc(-c2nc(C#N)c(N3CC(C)OC(C)C3)o2)cc1OC` (stereo not given): the inhibition was 2.35%.
As to `COc1ccc(NS(=O)(=O)c2ccc(C(=O)N3CCN(c4ccc(F)cc4)CC3)cc2)cc1`, the inhibition is 1.18%.
On to `CC(CC(F)(F)F)N1CCC(n2nccc2NC(=O)CCCc2ccccc2)CC1` (stereo not given), for which the inhibition was -11%.
Next, `Oc1c(Br)cc(Br)cc1/C=N/Nc1ccc(Cl)nn1`: 4.26%; `Fc1ccccc1/C=N/Nc1ccc(Cl)nn1`: -6.11%; `Oc1ccc(/C=N/Nc2ccc(Cl)nn2)cc1O`: 4.82%.
For the compound `Cc1ccccc1/C=N/Nc1ccc(Cl)nn1`, the inhibition was 3.61%.
Next, `CCCCC(=O)Nc1cccc(C(=O)N/N=C/c2ccc(OC)cc2OC)c1`: 1.12%; `CC(C)OC(=O)c1cn(-c2ccccc2)nc1-c1ccc2c(c1)OCCO2`: -6.27%; `CCN(C[C@H]1N[C@@](C)(C(=O)OC)[C@H]2C(=O)N(Cc3ccccc3)C(=O)[C@@H]12)C(=O)c1ccc(F)cc1`: -26.8%.
Next, `O=C(CN1CCN(C(C(=O)Nc2ccc(Cl)cc2C(F)(F)F)c2ccccc2)CC1)NC1CC1` (stereo not given): 3.63%.
In the case of `CC(=O)c1ccc(NC(=O)C(C)Nc2ccc(Cl)cc2)cc1` (stereo not given), the inhibition was -4.25%.
Next, `COC(=O)C(=CC(=CN(C)C)C=C(C(=O)OC)C(=O)OC)C(=O)OC`: -13.2%.
In the case of `CC(C)Cn1c(NCCO)nc2ccccc21` it was -6.72%; in that of `O=c1[nH]c(-c2ccccn2)cc2ccccc12`, -3.67%.
Next, `O=C(COC(=O)c1ccccn1)Nc1cccc2ccccc12`: -2.54%.
With `CN(C)CCCNCC(=O)Nc1ccccc1N1CCOCC1`, the inhibition is 5.38%.
Next, `O=C(COc1ccc2ccccc2c1)N1CCN(C(=O)c2ccco2)CC1`: -12.2%; `CC(=O)NC1=C(Nc2ccc(N(C)C)cc2)C(=O)c2ccccc2C1=O`: 12.5%; `O=C1c2ccccc2C(=O)c2c1cccc2N(CCO)CCO`: 4.16%.
`CN(C=[N+](C)C)c1cccc2c1C(=O)c1ccccc1C2=O`: the inhibition was 3.5%.
With `CCN(CC)CC(=O)Nc1cccc2c1C(=O)c1ccccc1C2=O`, the inhibition was 11%.
Next, `CNc1c(C(=O)O)ccc2c1C(=O)c1ccccc1C2=O`: 13.4%; `CN(C)S(=O)(=O)c1cccc2c1C(=O)c1ccccc1C2=O`: 4.55%.
Next, `CC(C)C[C@H]1COCCS(=O)(=O)N1Cc1cccc(F)c1`: -14.6%; `Cc1ccc(NC(=O)CC2S/C(=N/c3nccs3)N(C)C2=O)c(C)c1` (stereo not given): 2.84%.
Regarding `CCCCNC(=O)NNC(=O)c1ccoc1C`, the inhibition was 0.18%.
For the compound `Cc1cc2oc(=O)cc(COC(=O)Cn3cnnn3)c2cc1C(C)C`, the inhibition is -1.41%.
In the case of `Cc1nc(SCC(=O)Nc2c(C)n(C)n(-c3ccccc3)c2=O)c2cnn(-c3ccccc3)c2n1` it was -4.59%; in that of `CC(C)Nc1nc(NC(C)C)nc(N(C)N)n1`, 14.6%; in that of `CCNc1nc(NCC)nc(N(C)n2cnnc2)n1`, -22%.
Next, `COc1ccccc1C(=O)NNS(=O)(=O)c1ccc(F)cc1`: -5.08%.
Next, `CCc1ccc(NS(=O)(=O)c2c(C(=O)N3CCOCC3)c(C)n(C)c2C)cc1`: 0.85%.
On to `CCOC(=O)C(C)Oc1ccccc1C1NC(=O)NC(C)=C1C(=O)Nc1ccc(C)c(C)c1` (stereo not given), for which the inhibition was -6.31%.
On to `[O-][n+]1c2c(nn1-c1ccccc1)/C(=N/O)CCC2`, for which the inhibition was -6.08%.
Next, `CCOC(=O)Cc1nnc(NC(=O)COc2ccc(F)cc2)s1`: 6.17%; `O=C(Nc1nc(-c2ccco2)c(-c2ccco2)s1)c1c(F)cccc1Cl`: -14.8%.
Next, `CC1(C)OC(=O)C(=NNc2ccccc2[N+](=O)[O-])C(=O)O1`: 3.07%; `CC1=CC(=NNS(=O)(=O)c2ccc([N+](=O)[O-])cc2)CC(C)(C)C1`: 4.39%.
Next, `CC(=O)COc1cc(C)cc2oc(=O)c(C)c(C)c12`: 11.6%; `CCc1ccc2c(c1)C1(NN=C(c3cccc4ccccc34)S1)C(=O)N2` (stereo not given): 11.6%; `CCc1ccc2c(c1)C1(NN=C(c3ccc(C)cc3)S1)C(=O)N2` (stereo not given): 22.9%.
For `CCOc1ccccc1Nc1cc(C)nc2ccc(C)cc12`, the inhibition is 6.09%.
In the case of `Cc1ccc(N2CC(NS(=O)(=O)c3cc(F)ccc3F)CC2=O)cc1C` (stereo not given), the inhibition is 9.69%.
Next, `O=S(=O)(NCc1ccccc1)c1ccc2ccccc2c1`: -9.3%; `Cc1ccc(S(=O)(=O)NCc2csc(C)n2)cc1`: -0.87%; `Cc1cc(C)c(S(=O)(=O)NCc2ccc3c(c2)cc(C)n3C)c(C)c1`: 21.8%.
Next, `Cc1nc(CNS(=O)(=O)c2ccc(Oc3ccccc3)cc2)cs1`: -11.2%; `CCCS(=O)(=O)NCc1ccc2c(c1)cc(C)n2C`: 7.25%; `CCS(=O)(=O)NCc1ccc2c(c1)cc(C)n2C`: 10.3%.
In the case of `Cc1cc2cc(CNS(=O)(=O)c3ccccc3)ccc2n1C` it was 17%.
As to `CC(=O)Nc1ccc(S(=O)(=O)NCc2ccc3c(c2)cc(C)n3C)cc1`, the inhibition is 19.1%.
